Fam108B inh: mouse Fam108B serine hydrolase inhibitors, primary screen, counter-screen for RBBP9 inhibitor project, biochemical, fluorescence polarization; recombinant Fam108B, FP-Rh probe fluorescence polarization; inhibition, % at 9.51 µM; 300,000 tested, 0.33% active; AID 1947, 2009;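 active = inhibition above the screen mean inhibition plus 3 SD, computed separately per campaign, cut at about 18% in these data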;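 note: inhibitors lower polarization as less probe binds the enzyme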
pPAFAH FP inh: pPAFAH enzyme inhibitors, primary screen, biochemical, fluorescence polarization, human. inhibition, % at 3.39 µM. recombinant pPAFAH, FP-rhodamine probe fluorescence polarization. AID 463082, 2010. Platelet-activating factor acetylhydrolase (Homo sapiens), Q13093. 330,000 tested, 1.5% active;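 active = inhibition above the mean inhibition across the screen plus 3 SD, cut at about 25% in these data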;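 note: inhibitors block binding of the rhodamine activity-based probe so polarization drops; 0% = enzyme with DMSO and 100% = wells lacking pPAFAH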
PME-1 primary: PME-1 inhibitors via competitive probe labeling, primary screen, biochemical, fluorescence polarization, FP-Rh probe, HTS. inhibition, % at 5.9 µM. Protein phosphatase methylesterase 1 (Homo sapiens), Q9Y570. AID 2130, 2009. 320,000 tested, 0.53% active. recombinant PME-1;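 active = inhibition above the campaign mean of all compounds plus 3 SD, cut at about 26% in these data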;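 note: competitive labeling of PME-1 active site by serine hydrolase directed probe; 0% = PME-1 with DMSO and 100% = wells lacking PME-1 enzyme; inhibitors block probe labeling so polarization falls and inhibition rises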
PAFAH2 FP inh: PAFAH2 enzyme inhibitors, primary screen, biochemical, fluorescence polarization, human; recombinant PAFAH2, FP-rhodamine activity probe; inhibition, % at 3.39 µM; Platelet-activating factor acetylhydrolase 2, cytoplasmic (Homo sapiens), Q99487; 340,000 tested, 0.99% active;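 active = inhibition above the mean over all tested compounds plus 3 SD, cut at about 30% in these data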;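 note: inhibitors block probe labeling of enzyme so polarization drops; 0% = enzyme with DMSO and 100% = wells lacking PAFAH2 protein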
PAFAH1B2 FP inh: PAFAH1B2 enzyme inhibitors, primary screen, biochemical, fluorescence polarization, human; inhibition, % at 3.39 µM; recombinant PAFAH1B2, FP-rhodamine activity probe; AID 492953, 2010; 340,000 tested, 1.2% active; Platelet-activating factor acetylhydrolase IB subunit alpha2 (Homo sapiens), P68402;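 active = inhibition above the mean of all tested compounds plus 3 SD, cut at about 24% in these data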;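 note: 0% = enzyme with DMSO and 100% = wells lacking PAFAH1B2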
Target sequence (P68402 whole entry, looked up): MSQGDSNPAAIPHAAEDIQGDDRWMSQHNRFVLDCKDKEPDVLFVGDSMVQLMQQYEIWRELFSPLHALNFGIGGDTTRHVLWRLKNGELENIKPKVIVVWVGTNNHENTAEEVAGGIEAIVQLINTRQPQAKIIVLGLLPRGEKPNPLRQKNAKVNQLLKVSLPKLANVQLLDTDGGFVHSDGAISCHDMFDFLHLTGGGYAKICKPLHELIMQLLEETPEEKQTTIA
PAFAH1B3 inh: PAFAH1B3 enzyme inhibitors, primary screen, biochemical, fluorescence polarization, human; recombinant PAFAH1B3, FP-rhodamine probe; Platelet-activating factor acetylhydrolase IB subunit alpha1 (Homo sapiens), Q15102; inhibition, % at 3.39 µM; AID 492972, 2010; 340,000 tested, 0.28% active;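 active = inhibition above the screen-wide average of all tested compounds plus 3 SD, cut at about 25% in these data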;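 note: 0% = enzyme with DMSO only and 100% = wells lacking PAFAH1B3 protein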
Target sequence (Q15102 whole entry, looked up): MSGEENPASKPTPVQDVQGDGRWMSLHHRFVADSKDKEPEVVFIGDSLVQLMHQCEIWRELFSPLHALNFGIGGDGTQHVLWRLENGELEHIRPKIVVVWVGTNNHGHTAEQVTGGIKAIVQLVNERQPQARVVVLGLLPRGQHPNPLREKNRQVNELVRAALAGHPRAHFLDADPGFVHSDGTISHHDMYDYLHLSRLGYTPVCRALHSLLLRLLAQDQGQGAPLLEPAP
Fam108b confirm: mouse Fam108b serine hydrolase inhibitors, confirmation, counter-screen for RBBP9 inhibitor project, biochemical, fluorescence polarization, triplicate | shares compounds with Fam108B inh | recombinant Fam108b, FP-Rh probe fluorescence polarization | inhibition, % at 9.51 µM | 930 tested, 44% active | AID 1978, 2009;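 active = inhibition above a limit from the primary screen, the mean over all compounds plus 3 SD, cut at about 19% in these data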;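 note: 0% = median of active Fam108b wells and 100% = catalytically dead S170A mutant; inhibitors free the probe so polarization falls as inhibition rises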
Fam108b ABPP HTS: inhibition of mouse Fam108b by HTS hits, late-stage follow-up, biochemical, gel-based ABPP, soluble recombinant form; shares compounds with Fam108B inh; fluorophosphonate probe; inhibition, % at 20 µM; 260 tested, 44% active; AID 588649, 2011; in the data active = inhibition above about 40%
pPAFAH confirm: pPAFAH (PLA2G7) enzyme inhibitors, confirmation, biochemical, fluorescence polarization, human. inhibition, % at 3.39 µM. recombinant pPAFAH, FP-Rh probe fluorescence polarization. shares compounds with pPAFAH FP inh. 2,300 tested, 72% active;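 active = mean inhibition of the triplicate above the hit cutoff set for the earlier primary screen, cut at about 25% in these data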;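 note: 0% = enzyme with DMSO and 100% = wells lacking pPAFAH enzyme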
* hit, by the source's call; . = no result shown; + = active, no number. An excerpt weighted towards active compounds, which were near 2.8% of everything screened.

SMILES | Fam108B inh | pPAFAH FP inh | PME-1 primary | PAFAH2 FP inh | PAFAH1B2 FP inh | PAFAH1B3 inh | Fam108b confirm | pPAFAH confirm | others
Cc1c(O)ccc(/C=N/Nc2nc(-c3cccnc3)nc3ccccc23)c1O | 38.6* | 42.3* | 39.8* | -15.8 | 10.8 | 30.2* | + | 45.6*
NC[C@H](O)c1ccc(O)c(O)c1 | -1.1 | 5.9 | 0.9 | 5.7 | 2.3 | 3.5 | . | .
O=C(Cn1cnc([N+](=O)[O-])c1)c1ccc(F)cc1 | -0.4 | 4.2 | 0.2 | -1.1 | -0.4 | -0.5 | . | .
COc1ccccc1NC(=O)c1ccc2c(O)c(S(=O)(=O)c3ccccc3)c(=O)[nH]c2c1 | 1.3 | 0.2 | 5.8 | 0.2 | 0.1 | 0.3 | . | .
CNc1ccc(Br)cc(C(=O)/C=C/c2ccc3c(c2)OCO3)c1=O | 18.2* | 45.1* | 2.9 | 31.4* | -0.5 | 5.1 | 6.5 | 28.2*
COc1cccc(NS(=O)(=O)NC(=O)c2cn(C)c3ccccc23)c1 | -5.0 | 10.7 | -3.2 | 1.8 | -1.1 | 7.7 | . | .
Nc1c(C(=O)NC2CC2)sc2nc3c(c(-c4ccco4)c12)CC/C3=C/c1ccco1 | 32.6* | 88.5* | 9.6 | 46.1* | 28.1* | 56.3* | 14.1 | 47.7*
O=C(CCOc1ccccc1)Nc1ccnn1C1CCN(Cc2ccc(CO)o2)CC1 | 3.5 | 43.2* | 4.0 | 6.1 | 4.3 | 0.4 | . | 7.3
COc1ccc(-n2nc(C(=O)NCC(=O)NCCC3=CCCCC3)c3ccccc3c2=O)cc1OC | -1.2 | 2.8 | -2.7 | -6.4 | -0.2 | -0.1 | . | .
COc1ccc(NC(C)=O)cc1NC(C)C(=O)Nc1ccc(S(=O)(=O)N2CCCCC2)cc1 (configuration not stated) | . | 18.0 | 5.5 | 0.5 | 2.2 | 4.1 | . | .
Cc1c(NS(=O)(=O)c2cc(C(=O)NCCN(C)C)ccc2Cl)c(=O)n(-c2ccccc2)n1C | 7.1 | 51.5* | 4.9 | 1.6 | 2.5 | 5.3 | . | -6.7
O=C(COC(=O)c1ccc(Br)o1)NCc1cccs1 | -5.1 | 11.7 | 3.0 | 17.1 | 3.6 | 5.8 | . | .
C/C(=C\C(=O)c1cccnc1)Nc1ccc(O)cc1 | 47.6* | 38.3* | -16.2 | -3.0 | 0.2 | 2.9 | -2.9 | -3.9
O=S(=O)(c1cccs1)N1CN(Cc2ccco2)c2nc3ccccc3nc21 | 27.8* | 46.4* | 33.7* | 1.8 | 5.2 | 3.2 | 9.2 | 15.9
O=C(CN1CCN(c2ccc(O)cc2)CC1)N(C1CC1)C1CCS(=O)(=O)C1 (configuration not stated) | . | 3.8 | -6.7 | -2.2 | 2.9 | 3.3 | . | .
CSc1ncccc1C(=O)OCC(=O)NC1CCC(C)CC1 (configuration not stated) | . | 51.9* | 2.2 | 36.4* | 0.9 | 7.5 | . | -0.1
Cc1cc(-c2nnc(SCC(=O)Nc3nc(-c4ccc(Cl)cc4)cs3)o2)no1 | -7.4 | 41.6* | 27.9* | -15.7 | -3.9 | -6.9 | . | 1.8
Oc1ccccc1-c1nc2c3ccccc3c3ccccc3c2[nH]1 | 44.0* | 45.4* | 38.0* | 59.5* | 26.9* | 43.0* | 52.9* | 27.3* | Fam108b ABPP HTS=90.0*
CCS(=O)CCSc1nc2ccccc2s1 (configuration not stated) | 1.3 | 2.1 | -3.9 | -13.2 | 2.2 | -1.0 | . | .
CC(=O)N1c2ccc(S(=O)(=O)N3CCC(C(=O)Nc4cccc(Cl)c4)CC3)cc2CC1C (configuration not stated) | -0.4 | 38.6* | -3.3 | -2.4 | 2.0 | 5.7 | . | 8.1
Cc1c(Br)c(=O)oc2c(Br)c(O)c(O)cc12 | 24.7* | 62.6* | 13.6 | 83.0* | 51.3* | 46.5* | 21.0* | 81.5*
Cn1/c(=N/NC(=O)c2ccccc2F)sc2ccccc21 | -3.3 | -4.6 | -8.3 | 7.7 | -0.3 | 7.9 | . | .
NC(=O)c1ccc([N+](=O)[O-])cc1SCc1ccccc1 | 7.0 | 23.1 | 5.7 | 12.1 | 1.8 | 7.2 | . | .
O=C(O)CCN1C(=O)/C(=C\c2cccc(Oc3ccccc3)c2)SC1=S | 1.8 | 35.9* | 19.2 | 11.7 | 28.1* | 9.0 | . | 17.0
COc1cccc(NC(=O)CN(C)C(=O)c2cccc(S(=O)(=O)Nc3ccccc3OC)c2)c1 | . | 3.6 | 9.4 | 2.3 | -0.5 | -4.1 | . | .
SMILES | Fam108B inh | pPAFAH FP inh | PME-1 primary | PAFAH2 FP inh | PAFAH1B2 FP inh | PAFAH1B3 inh | Fam108b confirm | pPAFAH confirm | others
Cc1ccc(NC(=O)c2ccc(Nc3c([N+](=O)[O-])cc([N+](=O)[O-])cc3[N+](=O)[O-])cc2)cc1 | 22.5* | 52.3* | 36.5* | 9.4 | 14.0 | 26.8* | 13.7 | 51.0*
CCN(C(=O)C(C)N1C(=O)/C(=C/c2ccco2)SC1=S)C1CCS(=O)(=O)C1 (configuration not stated) | 1.5 | 44.4* | -16.8 | 0.0 | 0.1 | 8.5 | . | 6.9
c1coc(CN(Cc2ccco2)c2ncnc3c2oc2ccccc23)c1 | -2.1 | 15.4 | 2.9 | 0.2 | -1.2 | 4.2 | . | .
NS(=O)(=O)c1ccc(NC(=O)c2cc(-c3cc(Cl)ccc3O)n[nH]2)cc1 | . | . | . | -6.2 | -2.1 | 7.4 | . | .
N#C/C(=N\Nc1cccc([N+](=O)[O-])c1)C(=O)c1ccc(Br)cc1 | 26.9* | 59.9* | 28.9* | 34.7* | 14.3 | 23.7 | 26.2* | 61.2*
O=C1NC(=O)C(c2ccccc2[N+](=O)[O-])=C1Nc1ccc(O)c(Cl)c1 | 16.3 | 44.5* | 6.3 | 11.7 | -0.2 | 8.0 | . | 6.1
COc1ccccc1N1CCN(Cc2cnc3ccc(Cl)cn23)CC1 | . | . | . | 2.0 | 4.3 | 2.6 | . | .
CCn1c2ccccc2c2cc(NC(=O)CN(C)CC(=O)Nc3ccc(N4CCOCC4)cc3)ccc21 | 2.3 | 38.2* | 10.8 | 1.1 | 4.8 | 4.4 | . | 38.9*
C/C(=N\NC(=O)c1ccccc1O)C1C(=O)c2ccccc2C1=O | 51.5* | 48.8* | 14.9 | 30.3* | 23.0 | 27.8* | 50.7* | 39.7*
